FBW7 act: human FBW7 E3 ligase activation, primary screen; AlphaScreen FBW7–phospho-cyclin E peptide binding, activator screen; normalized activity (activation), % at 26.1 µM; AID 1259310; 650,000 compounds, 0.13% hits; in the data active = normalized activity above about 1.9%;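 also: purified mutant Fbw7 with reduced substrate affinity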
Target sequence (Q969H0 whole entry, looked up): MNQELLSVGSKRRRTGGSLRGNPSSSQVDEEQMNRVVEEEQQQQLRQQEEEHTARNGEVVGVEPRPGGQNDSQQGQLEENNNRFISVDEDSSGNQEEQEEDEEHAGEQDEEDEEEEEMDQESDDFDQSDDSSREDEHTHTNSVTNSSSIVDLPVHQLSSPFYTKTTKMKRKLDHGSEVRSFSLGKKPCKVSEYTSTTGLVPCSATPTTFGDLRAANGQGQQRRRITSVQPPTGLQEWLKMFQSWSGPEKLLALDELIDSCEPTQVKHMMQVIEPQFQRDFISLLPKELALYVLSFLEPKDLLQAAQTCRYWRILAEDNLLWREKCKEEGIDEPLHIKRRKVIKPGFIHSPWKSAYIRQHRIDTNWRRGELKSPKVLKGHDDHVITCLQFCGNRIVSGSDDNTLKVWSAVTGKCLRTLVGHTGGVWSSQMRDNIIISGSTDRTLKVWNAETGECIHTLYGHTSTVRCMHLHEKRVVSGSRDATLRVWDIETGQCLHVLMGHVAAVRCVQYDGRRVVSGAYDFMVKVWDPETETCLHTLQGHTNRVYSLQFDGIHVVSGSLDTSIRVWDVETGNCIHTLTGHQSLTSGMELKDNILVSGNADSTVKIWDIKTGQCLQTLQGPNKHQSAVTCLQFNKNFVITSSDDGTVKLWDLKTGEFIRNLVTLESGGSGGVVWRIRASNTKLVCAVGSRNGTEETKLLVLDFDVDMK
GPR151 activ: human GPR151 activation. 650,000 compounds, 1% hits. activation, % at 11.2 µM. Q8TDV0. PathHunter beta-arrestin GPR151 cells, luminescence. AID 1508602; in the data active = activation above about 4.9%;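 also: 0% = median of compound wells and 100% = cells with positive control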
TEAD-YAP inh: TEAD-YAP interaction inhibition; 640,000 compounds, 1.4% hits; HEK-TIYL cells, TEAD-Gal4/YAP UAS-luciferase luminescence; inhibition, % at 9.12 µM; in the data active = inhibition above about 32%;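 also: 0% = median of test compound wells and 100% = reference inhibitor wells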
MITF primary: human MITF inhibition, primary screen; O75030; AlphaScreen MITF homodimerization, bead proximity signal; inhibition, % at 2.6 µM; 650,000 compounds, 0.91% hits; AID 1259374; in the data active = inhibition above about 50%;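 also: 0% = vehicle wells with protein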
GPR151 conf act: human GPR151 activation, confirmation screen | shares compounds with GPR151 activ | GPR151 PathHunter beta-arrestin cells, luminescence, 90 min; % of EA-reagent control over plate median | activation, % at 11.2 µM | 6,700 tested, under 10 active;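 active = mean percent activation across replicates above the confirmation screen cutoff of 4.91%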
GPR119 counter: GPR119 activation, counter-screen for GPR151 activators. GPR119 PathHunter beta-arrestin cells, luminescence, 90 min; 0 = compound-well median, 100 = enzyme-acceptor control. shares compounds with GPR151 activ. activation, % at 11.2 µM. 6,700 compounds, 0.3% hits;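 active = mean percent activation in the counterscreen above 29.09%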;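 also: counterscreen on off-target GPR119 to flag nonselective hits from the GPR151 activator screen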
* = called active by the depositor; · = not tested or not shown; ! = not confirmed by another sample. Sampled rows, rich in hits. Any-hit rate of the full collection: about 3.4%.

SMILES	FBW7 act	GPR151 activ	TEAD-YAP inh	MITF primary	GPR151 conf act	GPR119 counter
C=CCN(c1ccccc1)S(=O)(=O)c1ccc(F)c(C(=O)Nc2ccc(C)c(C)c2)c1	0	-1	19	-7	·	·
CC(=O)Oc1ccc(C(=O)c2ccccc2)c(OC(C)=O)c1	0	5.6*	10	11	0	-1
O=C(NCc1cccc(C(F)(F)F)c1)C1CCN(c2ccc(NC3CCN(Cc4ccccc4)CC3)nn2)CC1	0	5.6*	38*	15	-1	-10
CC(NC1CC(=O)N(c2ccc(-c3nc4ccccc4o3)cc2)C1=O)c1ccccc1 (configuration not stated)	0	1	-24	1	·	·
Cc1ccc(C(=O)Nc2ccc(Cc3ccncc3)cc2)cc1	0	-1	10	-7	·	·
Cc1cc(C)n2c(SCC(=O)NC(=O)NC(C)(C)C)nnc2n1	0	5.5*	7	1	0	6
CCOc1ccc(-c2cn3c(n2)/c(=C2\CCCN2)c(=O)n3-c2ccccc2)cc1	0	1	-7	-1	·	·
O=C(O)c1ccc(NC(=O)c2ccccc2NC(=O)c2cccc(Br)c2)cc1	0	5.5*	10	-10	-1	-8
COc1ccc(CC2(CCC(=O)N[C@H](C)c3ccc(OC)cc3)CCC(=O)N2)cc1 (some centres not stated)	0	5.1*	7	-4	-1	-7
O=[N+]([O-])c1ccccc1/C=C/CN1CCN(CCOCCO)CC1	0	5.4*	5	49	0	5
Cc1ccc2cc(C#N)c(N3CCCN(C(=O)c4ccco4)CC3)nc2c1C	0	-1	4	4	·	·
Fc1ccc(-c2cnn3c(NCCc4cccnc4)ccnc23)cc1Cl	0	1	-62	-11	·	·
CC(C(=O)Oc1ccccc1)N1C(=O)C2C3C=CC(C4CC34)C2C1=O (configuration not stated)	0	-1	9	2	·	·
O=C(Nc1cccc(C(F)(F)F)c1)Nc1nnc(N2CCCCCC2)s1	0	5.2*	-3	6	-1	-4
O=C(CSc1nc(N2CCCCC2)nc(N2CCCCC2)n1)Nc1ccc(F)cc1	0	9.8*	0	-18	1	-1
NC(=O)c1cc(-c2ccc3c(c2)OCO3)no1	0	5.7*	3	0	-1	-1
CCC(=O)OC1(C)C(=O)C=C2C=C(c3ccc(C#N)cc3)OC=C2C1=O (configuration not stated)	0	5.0*	·	-18	1	6
C/C(=N\Nc1ccccc1)c1no[n+]([O-])c1C	0	6.1*	-6	0	-1	-7
Brc1cccc(Nc2nc(-c3ccccn3)cs2)c1	0	22*	-14	1	0	-12
COc1ccc(S(=O)(=O)Nc2ccc(Cl)cc2)cc1I	0	19*	9	2	0	6
COc1cccc(S(=O)(=O)N2CCC(c3nc(-c4cccs4)no3)CC2)c1	1	8.3*	-5	17	0	4
COc1ccc(C(=O)Oc2ccc(/C=C/c3ccncc3)cc2)cc1OC	0	5.2*	57*	13	0	4
C#Cc1cccc(N2C(=O)C3C4C=CC(C4)C3C2=O)c1 (configuration not stated)	0	-1	-7	2	·	·
CSc1cccc(NC(=O)CCC(=O)N2CCSc3ccccc32)c1	0	17*	-1	3	0	-7
c1ccc(CCn2nnnc2CN2CCN(c3ccccc3)CC2)cc1	0	0	2	5	·	·
SMILES	FBW7 act	GPR151 activ	TEAD-YAP inh	MITF primary	GPR151 conf act	GPR119 counter
Cc1sc2c(c1C)C(=O)NC(c1cn(Cc3ccccc3)c3ccccc13)N2 (configuration not stated)	0	6.1*	-2	-8	1	-1
COc1ccc2cc(C(=O)CBr)ccc2c1	0	5	2	16	·	·
COc1ccc(NC(=O)Cn2c(=O)n(Cc3cccs3)c3ncccc32)cn1	1	-1	13	6	·	·
NS(=O)(=O)c1ccc(N=Cc2ccc[nH]2)cc1	0	-1	-5	-2	·	·
COc1cccc(/C=N/NC(=O)C(=O)NCC(C)C)c1O	-1	30*	-6	23	-1	-15
Oc1ccccc1CNc1ccc(F)cc1	0	1	-6	-1	·	·
CCOC(=O)CSc1nc2ccc(NC(=O)CSCC(=O)Nc3ccccc3)cc2s1	0	4.9*	2	-2	0	6
CCOC(=O)N1CCC(Nc2c(NC(C)CC)c(=O)c2=O)CC1 (configuration not stated)	0	8.8*	-3	-20	0	10
Cc1cccnc1NC(=S)NC(=O)c1cccc(Cl)c1	0	5.0*	-77	3	1	15
CCOC(=O)C1CCCN(C(=O)Cc2c(F)cccc2Cl)C1 (configuration not stated)	0	0	-4	-3	·	·
CN(C)c1ccc(NC(=O)CC2NCCNC2=O)cc1 (configuration not stated)	0	5.0*	-5	7	-1	1
COCCN1C(=O)/C(=C/c2cc(Br)ccc2O)SC1=S	0	2	11	-1	·	·
CCOC(=O)C1CCN(C(=O)/C=C/c2ccccc2)CC1	0	-1	-44	-2	·	·
O=C(N=C1N=C2C=CC(Cl)=CN2Cc2ccccc21)c1ccc(Cl)c([N+](=O)[O-])c1	0	17*	-16	-1	1	-6
COc1cccc(C(=O)NCCCc2ccc(N(C)C)cc2)c1OC	0	5.3*	-18	2	-1	-5
COCCN1CCN(Cc2nc(NCc3ccc(C)o3)c3ccccc3n2)CC1	-1	11*	-10	-5	0	23
COc1ccc(S(=O)(=O)NNC(=S)NCC2CCCO2)c(OC)c1 (configuration not stated)	0	5.0*	-1	1	-1	-10
C=CCOC(=O)C1=C(C)NC(=S)NC1c1ccccc1 (configuration not stated)	0	-1	10	15	·	·
Cc1cc(NC(=O)c2cc(-c3ccccc3O)no2)nn1CC(=O)N1CCOCC1	0	5.6*	-8	6	1	5
O=c1ccn([C@@H]2O[C@H](COP(=O)(O)OP(=O)(O)O)[C@@H](O)[C@H]2O)c(=O)[nH]1	0	5.1*	0	19	-1	-2
O=C(O)c1ccccc1-c1ccccc1C(=O)Nc1ccccc1	0	2	5	22	·	·
COc1ccc(-n2nc3ccc(NC(=O)c4ncn[nH]4)cc3n2)cc1Cl	0	5.0*	0	9	0	-2
COc1cccc2c1C(=O)c1c(O)c3c(c(O)c1C2=O)C[C@@](O)(C(C)=O)C[C@@H]3OC1CC(N)C(O)C(C)O1 (some centres not stated)	0	1	·	35	·	·
CCn1c(SCC(=O)c2ccc(Cl)cc2Cl)nnc1-c1cccs1	0	0	4	15	·	·
